Data published in ChEMBL document CHEMBL4513216, “Probing the Open Global Health Chemical Diversity Library for Multistage-Active Starting Points for Next-Generation Antimalarials” (ACS Infect Dis, 2020).
About 2,700 (4%) of roughly 68,000 compounds showed an effect of 50% or more. The sample as a whole holds a higher share of strong results than the screen did.

These compounds were tested on Plasmodium berghei (assay: Screen against P. berghei liver stage (PbLuc), transformed with Luciferase, at 2uM). Settings: tested at 2 uM.
Type: functional, HepG2

| Compound | INHIBITION |
| --- | --- |
| Cc1cncc(NCc2ccccc2N2CCOCC2)c1 | 11.88% |
| CNC(=O)COc1cccc(CNC(=O)c2c(C)noc2C(C)C)c1 | 74.35% |
| Cc1ncsc1C(=O)NC1CCN(CCC(=O)Nc2ccccc2)CC1 | 1.02% |
| Cc1nc(-c2ccccc2C(=O)O)cc(C2CCN(C(C)C)C2)n1 (stereo not given) | 17.01% |
| Cc1cccc(CN2CC[C@@H]3[C@@H]2CCN3Cc2cccs2)n1 | -18.6% |
| Cc1nc(CN2CCOC(c3ccc(Cl)cc3)C2)oc1C (stereo not given) | 5.28% |
| CCc1n[nH]c(C2CN(CCCS(C)(=O)=O)CCO2)n1 (stereo not given) | 24.65% |
| CC(C)S(=O)(=O)NC(=O)c1cc(-c2cccc(Cl)c2)no1 | 38.67% |
| NC(=O)C1CCN(C(=O)NCc2ccc3c(c2)OCCO3)CC1 | 42.17% |
| CCCc1nc(C(C)(C)NC(=O)C2CC(=O)N(CC)C2)no1 (stereo not given) | -2.17% |
| Cc1cnc2c(S(=O)(=O)NC(=O)C(C)OCC3CC3)cccc2c1 (stereo not given) | 28.97% |
| Cc1ccoc1C1=NNC(=CN2CCOC(Cn3cccn3)C2)O1 (stereo not given) | 60.64% |
| Cc1cc(CS(=O)(=O)NCC2CCCCC2)on1 | 10.22% |
| COc1cccc(OCC(=O)N(C)c2cccnc2N(C)C)c1 | -3.66% |
| O=C(NCC1CC1)C1CN(c2ncccn2)Cc2ccnn2C1 (stereo not given) | 64.37% |
| CC(C)NC1CCc2[nH]c(=O)ccc2C1 (stereo not given) | -13.79% |
| Cc1nccn1C1CCCN(C(=O)c2ccc(N(C)C)nc2)C1 (stereo not given) | 55.7% |
| CN(C)c1ccc(C(=O)N2CCCC(n3cccn3)C2)cn1 (stereo not given) | 39.54% |
| CC(C)NS(=O)(=O)c1cc(C(=O)O)cc(-c2ccccc2F)c1 | 38.83% |
| Cc1ccc(S(=O)(=O)N2CCC(Oc3ccccn3)CC2)c(C)c1 | 56.24% |
| CCS(=O)(=O)N1C[C@H]2CN(c3cnn(C)c3)C(=O)[C@H]2C1 | -33.15% |
| CCC(C)NC(=O)c1cc(S(=O)(=O)N2CCCC2)c(C)s1 (stereo not given) | 53.12% |
| O=C1CCCc2cc(-c3csc(CCN4CCOC4=O)n3)ccc2N1 | 33.01% |
| O=S(=O)(CCc1ccccc1)Nc1cc(Cl)ccn1 | 0.51% |
| CC(NC(=O)c1cc(-c2cccc(Cl)c2)no1)C(=O)N1CCCC1 (stereo not given) | 24.29% |
| CCOc1ccc(N(CC(=O)c2ccccc2)C2=NCCCCC2)cc1 | 20.74% |
| Cc1noc(C2CCN(Cn3cc(Cl)cn3)CC2)n1 | -16.03% |

| Compound | INHIBITION |
| --- | --- |
| CN(C(=O)Nc1nncs1)C1CCN(c2ccccc2Cl)C1=O (stereo not given) | 2.06% |
| CC(Cn1cncc1-c1cnn(Cc2ccccc2)c1)N1CCCCC1 (stereo not given) | -22.72% |
| CCSCCNC(=O)Nc1cc(C(=O)N2CCOCC2)ccc1Cl | -0.24% |
| O=C(O)CCC(=O)N1CCN(CC2CC2)c2ncccc2C1 | 18.6% |
| CN1C(=O)[C@@H]2CC[C@H]1CN(Cc1cccc(OCc3ccccn3)c1)C2 | 26.75% |
| CC(C)N1CCC(CC(=O)N2CCC(C(O)c3nccn3C)CC2)CC1 (stereo not given) | 15.11% |
| Cc1cc(CN(C)C(=O)C2CC(c3cccc(F)c3)=NO2)no1 (stereo not given) | -30.08% |
| Cc1cc(-c2cnc(N3CCOCC3)nc2-c2ccc(C)s2)on1 | 8.09% |
| Cc1cnc(CN2CCN(c3nc(C)cs3)C(C)C2)cn1 (stereo not given) | 50.3% |
| COc1ccc(CN2CCC3(CCCN(c4ncc(F)cn4)C3)C2)cc1 (stereo not given) | -50.35% |
| CCN1CCOC(CNCc2cccc(OCc3ccccn3)c2)C1 (stereo not given) | 3.06% |
| CCS(=O)(=O)c1ccccc1N1CCC(NC(C)=O)CC1 | -0.64% |
| Cc1cnccc1N1CCCN(C(=O)CCc2n[nH]c(C)c2C)CC1 | -40.52% |
| CCc1ccc(C2CCCCCN2C(=O)CNC(=O)C2CC2)o1 (stereo not given) | -1.21% |
| CC(C)Nc1nc2c(c(NC3CC3)n1)CCN(Cc1nccn1C)CC2 | 34.71% |
| O=S(=O)(C1CC1)N1C[C@H](Oc2ccccn2)[C@H]2OCCC[C@H]21 | 17.77% |
| Cc1noc(C)c1CN1CCC2(CC1)NC(=O)CC2c1ccccc1 (stereo not given) | 20.01% |
| O=C(NCCN1CCOC1=O)c1ccc2sccc2c1 | 61.27% |
| COc1ccc(NC(=O)N2CCCC2c2ccco2)cc1OC (stereo not given) | -28.88% |
| CCC(C)NC(=O)Nc1cccc(OCCCC#N)c1 (stereo not given) | 12.39% |
| Cn1cccc1C(=O)NS(=O)(=O)c1cnn(-c2ccccc2F)c1 | 25.21% |
| CC(C)C1=NOC(c2nc(Cc3ccccc3)no2)C1 (stereo not given) | 50.46% |
| CS(=O)(=O)c1cccc(S(=O)(=O)NC(=O)CCC2CCCCC2)c1 | -10.29% |
| COc1ccc(-c2noc(C3CC(C(C)C)=NO3)n2)cc1 (stereo not given) | 7.37% |
| O=C(COc1cccc(Cl)c1)N1CCOCC1c1ncon1 (stereo not given) | -6.71% |
| CCC(C)Oc1cc(C(=O)Nc2nccs2)ccn1 (stereo not given) | 41.05% |
| Cn1cc(CN2CCCCC2c2ccc(-c3cccc(Cl)c3)nc2)cn1 (stereo not given) | 15.59% |

| Compound | INHIBITION |
| --- | --- |
| CC(C)C(=O)N1CCCC1C(=O)Nc1cc(C(F)(F)F)ccc1F (stereo not given) | 13.92% |
| O=C(Cc1cccs1)NCC1(O)CCSC1 (stereo not given) | -2.22% |
| CC(C)c1nc(C2CCCN2C(=O)c2ccc(N(C)C)nn2)no1 (stereo not given) | -9.66% |
| CCN(CC)Cc1cc(C(=O)N2CCC3(CCN(C)CC3)C2)c(C)o1 | -14.17% |
| O=C([C@H]1CCCO1)N1CCc2ncnc(NC3CC3)c2CC1 | -15.36% |
| O=C(Cc1ccccc1)N1CCC2(CC(=O)N(c3ccsc3)C2)C1 (stereo not given) | -54.51% |
| Cn1nnc2c1CCN(CC1CC1)C2COCC1CC1 (stereo not given) | -10.89% |
| O=C(NC1CCN(C2CC2)CC1)c1cc(Cl)ccc1-n1cnnn1 | 19.04% |
| COCc1nc(C(=O)N2CCCC(n3ccnc3C)C2)cs1 (stereo not given) | 53.69% |
| COc1cccc(S(=O)(=O)N2CCCc3c(OC)nn(C)c3C2)c1 | 39.57% |
| COc1cncc(-n2ccnc2-c2ccc(C(=O)O)s2)c1 | 48.58% |
| CN(Cc1ccc([S+](C)[O-])cc1)c1ccc(Br)cn1 (stereo not given) | 67.28% |
| CC(NC(=O)N1CCCN(CC(F)F)CC1)c1ccco1 (stereo not given) | 1.06% |
| O=C(NC1CCCC1)c1ccc(C2CCCNC2)nc1 (stereo not given) | 12% |
| Cc1cc(C(=O)NCC2CCS(=O)(=O)C2)ccc1NC(=O)c1ccco1 (stereo not given) | -34.12% |
| CCOc1ncnc2c1CCN(S(=O)(=O)CC)CC2 | 8.41% |
| NCc1cccc(-c2cccnc2C(=O)NCCCN2CCOCC2)c1 | 3.63% |
| COc1ccccc1C(CNC(=O)NCc1cc[nH]n1)N1CCCC1 (stereo not given) | -10.44% |
| COc1ccc(CC(C)(O)CNC(=O)NCc2cccs2)cc1 (stereo not given) | 45.62% |
| CCN(CCn1cccn1)Cc1nc(-c2cccc(C)c2)oc1C | 65.76% |
| CCn1c(NCc2ccccc2)nc2c(C)nn(C)c2c1=O | -1.65% |
| CC(=O)N1CCCN(C(=O)c2cnn(-c3ccccc3Cl)c2)CC1 | 82.5% |
| O=C(c1ccco1)N1Cc2cnn(CC3CC3)c2C(COCC2CC2)C1 (stereo not given) | 14.09% |
| Cc1ccnc(NC(=O)c2ccc(C)o2)c1 | -4.26% |
| Cc1cc(CC(=O)NC2CCCN(Cc3ccccc3)C2=O)n[nH]1 (stereo not given) | -8.63% |
| CC(c1nc(C2CC2)no1)N1CCN(Cc2ccsc2)CC1 (stereo not given) | 5.72% |
| O=C(Nc1cnc2n1CCCC2)C1CCCN1C1CCNCC1 (stereo not given) | -26.04% |

| Compound | INHIBITION |
| --- | --- |
| Cc1cc(CN2CC[C@H]3[C@H]2CCN3S(C)(=O)=O)oc1C | -12.98% |
| CN(CC(N)=O)C(=O)CCCn1ccc2cc(Cl)ccc21 | 28.42% |
| CCc1ccc(C(=O)N2CCN(CC(C)O)CC2)o1 (stereo not given) | 54.85% |
| Cc1ccc(CN(Cc2ccccn2)C(=O)C2CCCCCN2C)s1 (stereo not given) | -42.41% |
| O=C(Cc1ccccn1)N1CCn2cc(Cn3cncn3)nc2C1 | -33.15% |
| CO[C@H]1CN(C(=O)c2cn3cc(C)ccc3n2)CC[C@@]12CCCO2 | 80.88% |
| N#CC1CCCN(c2ncnc3c2CCN(Cc2ccccc2)CC3)C1 (stereo not given) | 51.9% |
| O=C1CC(c2ccccc2)C2(CCN(Cc3ccncc3)CC2)N1 (stereo not given) | 54.07% |
| COc1ccc(N(c2ccc(OC)cc2)c2ccc(C(=O)O)s2)cc1 | 14.95% |
| CCn1cc(CN2CCCN(C(=O)c3cccn3C)CC2)cn1 | 19.18% |
| COc1cc(C(=O)NS(=O)(=O)c2cccc(C#N)c2)ccc1C | 23.92% |
| CC(C)NC(=O)N1CCCC2(CCN(c3ccsc3)C2=O)C1 (stereo not given) | 17.77% |
| CN(C)CCN1CC2(CCN(C(=O)c3cnccn3)CC2)OC1=O | -48.69% |
| CCc1nc(CN2CCCN(C(=O)c3ccco3)CC2)cs1 | 70.27% |
| CCCc1noc(C(C)S(=O)(=O)Cc2nc(C3CC3)no2)n1 (stereo not given) | -7.66% |
| Cc1cccc(CN2CC3(CCN(Cc4ccoc4)CC3)OCC2=O)n1 | 11.99% |
| CC(C#N)NS(=O)(=O)c1ccc2c(c1)N(C)CCC2 (stereo not given) | -95.81% |
| O=C(CN1CCOCC1)N1CCC(c2cc(N3CCCC3)ncn2)CC1 | 70.81% |
| COc1cc(N2C[C@H]3CN(Cc4ccccn4)C[C@H]3C2)ncn1 | -37.2% |
| O=C(NCC1(Sc2ccccc2)CC1)c1c[nH]nn1 | 66.4% |
| CN(CCCOc1ccccc1)S(=O)(=O)c1cnn(C)c1 | -2.63% |
| c1ccc2c(c1)SCCC2NCc1ccc(N2CCOCC2)cc1 (stereo not given) | 15.16% |
| Cc1ncnc2c1CCN(C(=O)c1ccoc1)CC2 | 33.47% |
| Cc1cccc(C(=O)N2CCc3c(CN(C)C)nn(C)c3C2)n1 | -27.08% |
